The list is not random: actives were taken first. Their share in the collection is about 12%.
HP1b binding inh – inhibitors of HP1-beta chromodomain binding to methylated histone tails. P83916. AlphaScreen HP1-beta / biotin-H3K9me3 peptide binding. Potency, µM (series often up to 114 µM), hits mostly inhibitors. actives 0.56% (n = 390,000); also: nearly all actives have a fitted effect of over 70% in size
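AlphaScreen: HP1-beta (50 nM) preformed 30 min with biotin-H3(1-18)K9me3 peptide (50 nM) in PBS pH 7.4, 0.01% Tween-20. Compound added for 30 min at RT, then streptavidin donor/nickel chelate acceptor beads (10 ug/mL) for 30 min.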
PI5P4Ka inh – blocks human PI5P4K alpha kinase activity. actives 1.2% (n = 330,000). max response, %. P48426. AID 652105. PI5P4Kalpha enzyme, ADP-Glo luminescence, 60 min; stronger effect = lower value; active = max response of -50% or lower; inconclusive = between -30% and -50%; inactive = -30% or higher; also: value at the top dose of about 77 µM
Target sequence (P48426 whole entry, looked up): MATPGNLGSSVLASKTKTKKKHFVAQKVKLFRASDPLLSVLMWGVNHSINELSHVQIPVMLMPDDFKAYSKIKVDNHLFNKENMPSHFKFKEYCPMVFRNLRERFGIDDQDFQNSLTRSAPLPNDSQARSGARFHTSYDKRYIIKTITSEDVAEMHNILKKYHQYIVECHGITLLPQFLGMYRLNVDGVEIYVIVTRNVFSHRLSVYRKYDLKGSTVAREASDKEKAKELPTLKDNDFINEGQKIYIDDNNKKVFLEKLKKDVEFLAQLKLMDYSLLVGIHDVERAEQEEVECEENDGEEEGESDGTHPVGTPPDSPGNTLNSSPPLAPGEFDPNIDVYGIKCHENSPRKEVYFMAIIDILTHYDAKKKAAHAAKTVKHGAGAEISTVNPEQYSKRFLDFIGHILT
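ADP-Glo luminescence end-point read after a 60 min room-temperature kinase reaction of PI5P4Kalpha plus substrate, initiated with ATP at 5 microM final. Buffer: 0.038 M HEPES pH 7.4, EGTA, 0.1% CHAPS, 5% DMSO.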
JMJD2A Tudor inh – JMJD2A Tudor domain (human) inhibition | O75164 | AlphaScreen JMJD2A-Tudor / H3K4me3 peptide binding | Potency, µM (titrated, usually from 114 µM), most hits filed as inhibitors | actives 4.4% (n = 390,000) | AID 504339; also: nearly all actives have a fitted effect of over 50% in size
BAZ2B block – inhibitors of human BAZ2B bromodomain. Q9UIF8. AlphaScreen BAZ2B-H3K14Ac peptide displacement. Potency, µM (doses to about 114 µM), actives largely listed as inhibitors. actives 4.4% (n = 360,000). AID 504333; also: nearly all actives have a fitted effect of over 60% in size
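AlphaScreen luminescence quantifies BAZ2B engagement of H3K14Ac peptide; the protein and biotinylated peptide are both at 50 nM final, buffer PBS pH 7.4 with 0.01% Tween-20, all steps at room temperature.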
PLK1 PBD inh – blocks phosphopeptide binding to human PLK1 polo-box domain. P53350. Plk1 PBD binding of FITC phosphopeptide, fluorescence polarization. Potency, µM, usual class: inhibitors. actives 2.8% (n = 360,000). AID 720504; also: series mostly up to about 57 µM; nearly all actives have a fitted effect of over 65% in size
G9a block – blocks human histone lysine methyltransferase G9a; Q96KQ7; G9a H3K9 monomethylation, AlphaScreen, 2 h; Potency, µM (doses to about 102 µM), usual class: inhibitors; actives 8.8% (n = 350,000); AID 504332; also: nearly all actives have a fitted effect of over 75% in size
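AlphaScreen detection with an anti-monomethyl H3K9 antibody quantified product after a 2 h room-temperature reaction containing 500 nM biotinylated H3K9 peptide, 20 µM SAM and 20 nM enzyme, which had been preincubated 15 min with compound.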
A number is an active result; - = inactive; ? = inconclusive; . = no result given; [ ] = another dose, or the depositor's remark. Unless noted, calls follow the shape of the dose curve; as a rule, active = well fitted curve in the direction sought with a large enough effect; inconclusive = small, poorly fitted or top-dose-only effect, or another doubt; inactive = no such curve, though single readings can be large; an effect the other way counts as inactive or inconclusive.

SMILES | HP1b binding inh | PI5P4Ka inh | JMJD2A Tudor inh | BAZ2B block | PLK1 PBD inh | G9a block
O=C(O)C1CCN(Cc2cccnc2)CC1 | - | - | - | - | - | ?
Cc1cccc(N2C(=O)CC(Sc3ncn[nH]3)C2=O)c1 (stereo not drawn) | ? | - | ? | - | 26.7µM | 7.08µM
Cn1ccnc1SCC(=O)N1CCc2ccccc21 | - | - | - | - | - | ?
Clc1ccc(N=NN2CCOCC2)cc1 | - | - | - | - | - | 50µM
N#CCC(=O)N1CC2(CC(c3cccc(NC(=O)COc4ccc(Cl)cc4)c3)=NO2)C[C@@H]1C(N)=O (stereo partly drawn) | - | - | - | - | - | -
COc1ccc(NC(=O)c2ccc(Cc3ccc(C)cc3)o2)cc1 | - | - | - | - | - | ?
C=CCn1c(-c2cccn(Cc3ccc(Cl)cc3Cl)c2=O)n[nH]c1=S | - | . | 56.2µM | - | - | 2.82µM
CN1CCCC2(CCN(C(=O)c3cc(C(F)(F)F)cc(C(F)(F)F)c3)CC2)C1 | . | . | . | . | . | -[12.7 µM]
CC12COC3(C(=O)Nc4ccc5ccccc5c4)CC1CCC32C (stereo not drawn) | - | - | - | - | - | -
O=C1C2=C(Nc3ccccc3SC2c2ccc(C(F)(F)F)cc2)c2ccccc21 (stereo not drawn) | ? | . | 28µM | . | . | 11µM
O=C(Nc1cccn(Cc2c(Cl)cccc2Cl)c1=O)C1CC1 | - | - | - | ? | 27µM | -
CCn1c(C)[n+](Cc2ccccc2)c2ccc(C(=O)OC)cc21 | - | - | - | . | - | 32µM
COc1cc(Cl)c(C)cc1NC(=O)Cn1ncc2c(=O)oc3ccccc3c21 | - | . | - | . | . | ?
COc1ccc(NC(=O)Nc2ccon2)c(OC)c1 | - | - | - | - | - | -
CC(=O)N1CCCc2cc(S(=O)(=O)Nc3ccc4c(c3)OCO4)ccc21 | - | - | - | - | - | 50µM
COc1cc(S(=O)(=O)Nc2ccc(C(=O)NCC(=O)O)cc2)ccc1NC(C)=O | - | - | - | - | - | 50µM
Cc1ccc(SCC(=O)N/N=C/c2ccco2)cc1 | - | - | - | - | - | -
NC(=O)CC(NC(=O)c1ccccc1)c1ccc(N2CCCCCC2)c([N+](=O)[O-])c1 (stereo not drawn) | ? | - | 45µM | ? | ? | 50µM
N#C/C(=C\c1ccco1)c1nc2ccccc2s1 | - | - | - | ? | - | 8.9µM
O=C(N/N=C/c1sc(=O)n(-c2ccccc2)c1Cl)c1ccncc1 | - | - | - | - | - | 50µM
O=C(NCCCN1CCOCC1)c1ccc2c(c1)N(Cc1ccccc1)CCS2 | - | - | ? | ? | - | -[12.7 µM]
Cc1cc(NC(=S)Nc2ccc(C)c(Cl)c2)n[nH]1 | - | - | ? | ? | - | 1.3µM
Cc1ccccc1NC(=O)COC(=O)CCC(=O)c1cccs1 | - | - | - | - | - | -
COC(=O)CSc1cc(C(=O)c2nccn2C)c2ccccc2n1 | - | - | - | - | - | -
COc1ccc(-c2[nH]c(-c3ccc(F)cc3)nc2SCC(=O)NCc2ccco2)cc1OC | - | - | - | - | - | 89.1µM
SMILES | HP1b binding inh | PI5P4Ka inh | JMJD2A Tudor inh | BAZ2B block | PLK1 PBD inh | G9a block
N#Cc1c2c(c(NCc3ccco3)n3c1nc1ccccc13)CCC2 | - | - | -[11.4 µM] | - | - | -
CSc1nc2c(c(=O)n1Cc1ccccc1)SC(C)C2 (stereo not drawn) | - | . | - | - | - | ?
N/C(=N\OC(=O)c1ccc(Cl)cc1Cl)c1ccccn1 | - | - | - | - | ? | 89µM
CC(C)(C)NC(=O)c1cnn(-c2ccccc2)c1C1CCN(C(=O)OC(C)(C)C)CC1 | - | . | - | - | . | -
Cc1ccc(NC(=O)C(Cc2ccccc2)NS(=O)(=O)c2ccc3c(c2)c(=O)n(C)c(=O)n3C)c(C)c1 (stereo not drawn) | - | . | - | - | . | -
CCC(CO)Oc1cc(NC(=O)c2cccc(Cl)c2)c2ncn(C(C)C)c2c1 (stereo not drawn) | - | - | ? | 79µM | - | -[0.501 µM]
COc1ccc(O)c(/C=N/NC(=S)Nc2cccc(S(=O)(=O)N(C)C)c2)c1 | - | -55.6 | 22.4µM | 7.94µM | - | ?
O=C(CSc1ccc2nnc(-c3ccccc3)n2n1)NCc1ccc2c(c1)OCO2 | - | - | - | - | - | -
Cc1c(O)ccc(/C(Cc2ccc3ccccc3n2)=N\N)c1O | - | - | ? | ? | - | 8.9µM
CCOc1ccccc1NC(=O)CSc1nnc(N)s1 | - | . | - | - | . | -
NC(CSS(=O)(=O)O)=NCCC12CC3CC(CC(O)(C3)C1)C2 | ? | - | - | - | 12µM | 10µM
